Results as given in PubChem BioAssay (NCATS).
Inconclusive results are not listed. A call without a number means that no potency is given here. Values without a mark were called inactive. Active and inactive are the calls of the source. Calls follow the shape of the full dose curve; tested in HEK293 reporter line.
Potency is read from the fitted curve at half-maximal effect.

Assay: qHTS for Inhibitors of the Functional Ribonucleoprotein Complex (vRNP) of Lassa (LASV) Arenavirus: LASV Primary Screen - GLuc reporter signal (AID 1347082); also: nearly all actives have a fitted effect of over 60% in size
Conditions: LASV minigenome vRNP, Gaussia luciferase reporter; series mostly up to 57.5 µM
For `C[C@@H]1CCCCCCCCCCC1=O`, the Potency was “inactive”. For `COc1cc2c(OC(C)=O)c3c(c(-c4ccc5c(c4)OCO5)c2cc1OC)C(=O)OC3`, the Potency was “inactive”. In the case of `COC(=O)c1cc(=O)cc(C(=O)OC)o1`, the Potency is reported as “inactive”. With `O=P(O)(O)OC[C@H]1O[C@](O)(COP(=O)(O)O)[C@@H](O)[C@@H]1O` the Potency was “inactive”. In the case of `CC(=O)OC[C@H]1O[C@@H](Oc2cc(O)cc3oc(-c4ccc(O)cc4)cc(=O)c23)[C@H](O[C@@H]2O[C@@H](C)[C@H](O)[C@@H](O)[C@H]2O)[C@@H](O)[C@@H]1O`, the Potency is reported as “inactive”. With `CC1CC2CCCC(O)=C2C(=O)O1` (stereo not given) the Potency was “inactive”. In the case of `C=C/C(=C/C(=O)C[C@H](C)C[C@@H](C)CC[C@H](O)[C@H](C)C(=O)C[C@@H](O)[C@H](C)[C@@H](C)OC(=O)C[C@@H](O)C1=C(C)C(=O)OC1=O)CC`, the activity change, negative = inhibition is reported as -47.1% [at 11.5 µM]. With `C=C(C)c1cc2c(ccc3ccc(=O)oc32)o1` the Potency was “inactive”. For `C/C(=C\CNc1ncnc2c1ncn2[C@@H]1O[C@H](CO)[C@@H](O)[C@H]1O)CO`, the Potency was “inactive”. In the case of `NC1C(O)OC(CO)[C@@H](O)[C@@H]1O[C@H]1O[C@@H](C(=O)O)C(O)C(O)C1O` (stereo not given in full), the Potency is reported as “inactive”. In the case of `CCCC1CCOC(C)S1` (stereo not given), the Potency is reported as “inactive”. With `O=C(Nc1cc2cc[nH]c2cn1)c1ccccc1` the Potency was “inactive”. With `O=C(O)CC(=O)Nc1ccccc1C(=O)O` the Potency was “inactive”. For `CC(=O)OCC(=O)[C@@]1(O)CC[C@H]2[C@@H]3CCC4=CC(=O)CC[C@]4(C)[C@@H]3C(=O)C[C@@]21C`, the Potency was “inactive”. With `O=C1O/C(=C\c2ccc(O)cc2)C(O)=C1c1ccc(O)cc1` the Potency was “inactive”. With `N=C1SC(=Cc2ccc(-c3ccc4c(c3)C(=O)NC4=O)o2)C(=O)N1c1ccc(Br)cc1` the Potency was “inactive”. In the case of `COc1c2c(nc3ccccc13)OC(C(C)(O)COC(C)=O)C2` (stereo not given), the Potency is reported as “inactive”. For `CC(=NNC(=S)N1CCC1)c1ccccn1`, the Potency was 27.3 nM (active). In the case of `C=C1CC/C=C(\C)CC[C@@H]2[C@@H]1CC2(C)C`, the Potency is reported as “inactive”. For `CC(C)C[C@H](NC(=O)c1cc2ccccc2s1)C(=O)N1CCN(C(=O)[C@H](CO)NS(=O)(=O)c2ccc(Cl)cc2Cl)CC1`, the Potency was “inactive”. For `C=C(C)C(O)Cc1c(OC)ccc(C(=O)/C=C/c2ccc(O)cc2)c1O` (stereo not given), the Potency was “inactive”. In the case of `COc1cc2c(c(OC)c1OC)-c1c(cc(OC)c(OC)c1OC)C[C@](C)(O)[C@@H](C)C2`, the Potency is reported as “inactive”. With `O=C1c2ccccc2C(=O)c2c(O)c(O)cc(O)c21` the Potency was “inactive”. In the case of `O=C(O)CCC/C=C\C/C=C\C=C\[C@@H](O)C/C=C\CCCCCO`, the activity change, negative = inhibition is reported as 7.21% [at 0.757 µM]. With `CC1=C2C(=O)C3C(CC=C4CC(O)CCC43C)C2CCC12OC1CC(C)CNC1C2C` (stereo not given) the Potency was “inactive”. In the case of `CCCCCCCCCCCC(C)=O`, the Potency is reported as “inactive”. In the case of `CC(=O)O[C@H]1C[C@@]2(O)[C@@H](OC(=O)c3ccccc3)C3[C@@](C)([C@@H](O)C[C@H]4OC[C@@]34OC(C)=O)[C@@H](O)[C@H](OC(C)=O)C(=C1C)C2(C)C` (stereo not given in full), the Potency is reported as “inactive”. In the case of `CC[C@@H](C)[C@@H](O)[C@H](C)C(=O)[C@H](C)/C=C(\C)C[C@H](C)[C@@H]1OC(=O)[C@H]1CC`, the Potency is reported as “inactive”. With `COc1ccc(C2Sc3ccccc3N(CCN(C)C)C(=O)C2OC(C)=O)cc1` (stereo not given) the Potency was “inactive”. For `CSCC[C@@H](N)C(=O)O`, the Potency was “inactive”. With `CCCCC/C=C\C[C@@H]1O[C@H]1C(O)/C=C\C/C=C\CCCC(=O)O` (stereo not given in full) the activity change, negative = inhibition was 2.65% [at 0.757 µM]. With `CC1=CC(=O)/C(=C(/C)O)C(=O)O1` the Potency was “inactive”. In the case of `CON(C)C(=O)N1N=C(c2cc(F)ccc2F)S[C@]1(CCCN)c1ccccc1`, the Potency is reported as “inactive”. With `CCCCCCCOC(C)=O` the Potency was “inactive”. With `C[C@]1(CC/C(=C/CO)CO)[C@H](CO)CC[C@@]23COC(=O)C2=CCC[C@@H]31` the Potency was “inactive”. In the case of `CCCCCC1C(=O)CCC1CC(=O)OC` (stereo not given), the Potency is reported as “inactive”. In the case of `C=CC(C)=CCC=C(C)C`, the Potency is reported as “inactive”. For `c1coc(Cn2cccc2)c1`, the Potency was “inactive”. For `CC(C)(O)c1ccc2c(c1)CCC1C(C)(C(=O)O)CCCC21C` (stereo not given), the Potency was “inactive”. For `CC(=O)O[C@H]1CC[C@@]2(C)[C@H](C1)C(=O)C[C@H]1[C@@H]3CC[C@@H]4[C@@H](CN5C[C@@H](C)CC[C@H]5[C@@]4(C)O)[C@@H]3C[C@@H]12`, the Potency was “inactive”.

Assay: qHTS for Inhibitors of the Functional Ribonucleoprotein Complex (vRNP) of Lassa (LASV) Arenavirus: Viability assay - alamar blue signal for LASV Primary Screen (AID 1347083); also: nearly all actives have a fitted effect of over 80% in size
Conditions: cell viability, alamar blue fluorescence (LASV minigenome counter-screen); series mostly up to 57.5 µM
In the case of `C[C@@H]1CCCCCCCCCCC1=O`, the Potency is reported as “inactive”. In the case of `COc1cc2c(OC(C)=O)c3c(c(-c4ccc5c(c4)OCO5)c2cc1OC)C(=O)OC3`, the Potency is reported as “inactive”. In the case of `COC(=O)c1cc(=O)cc(C(=O)OC)o1`, the Potency is reported as “inactive”. In the case of `O=P(O)(O)OC[C@H]1O[C@](O)(COP(=O)(O)O)[C@@H](O)[C@@H]1O`, the Potency is reported as “inactive”. For `CC(=O)OC[C@H]1O[C@@H](Oc2cc(O)cc3oc(-c4ccc(O)cc4)cc(=O)c23)[C@H](O[C@@H]2O[C@@H](C)[C@H](O)[C@@H](O)[C@H]2O)[C@@H](O)[C@@H]1O`, the Potency was “inactive”. With `CC1CC2CCCC(O)=C2C(=O)O1` (stereo not given) the Potency was “inactive”. Work on `C=C/C(=C/C(=O)C[C@H](C)C[C@@H](C)CC[C@H](O)[C@H](C)C(=O)C[C@@H](O)[C@H](C)[C@@H](C)OC(=O)C[C@@H](O)C1=C(C)C(=O)OC1=O)CC` yielded an activity change, negative = reduced viability of -113% [at 11.5 µM]. In the case of `C=C(C)c1cc2c(ccc3ccc(=O)oc32)o1`, the Potency is reported as “inactive”. With `C/C(=C\CNc1ncnc2c1ncn2[C@@H]1O[C@H](CO)[C@@H](O)[C@H]1O)CO` the Potency was “inactive”. With `NC1C(O)OC(CO)[C@@H](O)[C@@H]1O[C@H]1O[C@@H](C(=O)O)C(O)C(O)C1O` (stereo not given in full) the Potency was “inactive”. For `CCCC1CCOC(C)S1` (stereo not given), the Potency was “inactive”. In the case of `O=C(Nc1cc2cc[nH]c2cn1)c1ccccc1`, the Potency is reported as “inactive”. In the case of `O=C(O)CC(=O)Nc1ccccc1C(=O)O`, the Potency is reported as “inactive”. With `CC(=O)OCC(=O)[C@@]1(O)CC[C@H]2[C@@H]3CCC4=CC(=O)CC[C@]4(C)[C@@H]3C(=O)C[C@@]21C` the Potency was “inactive”. With `O=C1O/C(=C\c2ccc(O)cc2)C(O)=C1c1ccc(O)cc1` the Potency was “inactive”. With `N=C1SC(=Cc2ccc(-c3ccc4c(c3)C(=O)NC4=O)o2)C(=O)N1c1ccc(Br)cc1` the Potency was “inactive”. In the case of `COc1c2c(nc3ccccc13)OC(C(C)(O)COC(C)=O)C2` (stereo not given), the Potency is reported as “inactive”. For `CC(=NNC(=S)N1CCC1)c1ccccn1`, the Potency was 43.2 nM (active). With `C=C1CC/C=C(\C)CC[C@@H]2[C@@H]1CC2(C)C` the Potency was “inactive”. In the case of `CC(C)C[C@H](NC(=O)c1cc2ccccc2s1)C(=O)N1CCN(C(=O)[C@H](CO)NS(=O)(=O)c2ccc(Cl)cc2Cl)CC1`, the Potency is reported as “inactive”. In the case of `C=C(C)C(O)Cc1c(OC)ccc(C(=O)/C=C/c2ccc(O)cc2)c1O` (stereo not given), the Potency is reported as “inactive”. In the case of `COc1cc2c(c(OC)c1OC)-c1c(cc(OC)c(OC)c1OC)C[C@](C)(O)[C@@H](C)C2`, the Potency is reported as “inactive”. With `O=C1c2ccccc2C(=O)c2c(O)c(O)cc(O)c21` the Potency was “inactive”. Work on `O=C(O)CCC/C=C\C/C=C\C=C\[C@@H](O)C/C=C\CCCCCO` yielded an activity change, negative = reduced viability of 9.56% [at 0.757 µM]. In the case of `CC1=C2C(=O)C3C(CC=C4CC(O)CCC43C)C2CCC12OC1CC(C)CNC1C2C` (stereo not given), the Potency is reported as “inactive”. With `CCCCCCCCCCCC(C)=O` the Potency was “inactive”. With `CC(=O)O[C@H]1C[C@@]2(O)[C@@H](OC(=O)c3ccccc3)C3[C@@](C)([C@@H](O)C[C@H]4OC[C@@]34OC(C)=O)[C@@H](O)[C@H](OC(C)=O)C(=C1C)C2(C)C` (stereo not given in full) the Potency was “inactive”. In the case of `CC[C@@H](C)[C@@H](O)[C@H](C)C(=O)[C@H](C)/C=C(\C)C[C@H](C)[C@@H]1OC(=O)[C@H]1CC`, the Potency is reported as “inactive”. In the case of `COc1ccc(C2Sc3ccccc3N(CCN(C)C)C(=O)C2OC(C)=O)cc1` (stereo not given), the Potency is reported as “inactive”. With `CSCC[C@@H](N)C(=O)O` the Potency was “inactive”. `CCCCC/C=C\C[C@@H]1O[C@H]1C(O)/C=C\C/C=C\CCCC(=O)O` (stereo not given in full) gave an activity change, negative = reduced viability of 5.76% [at 0.757 µM]. In the case of `CC1=CC(=O)/C(=C(/C)O)C(=O)O1`, the Potency is reported as “inactive”. For `CON(C)C(=O)N1N=C(c2cc(F)ccc2F)S[C@]1(CCCN)c1ccccc1`, the Potency was “inactive”. With `CCCCCCCOC(C)=O` the Potency was “inactive”. For `C[C@]1(CC/C(=C/CO)CO)[C@H](CO)CC[C@@]23COC(=O)C2=CCC[C@@H]31`, the Potency was “inactive”. For `CCCCCC1C(=O)CCC1CC(=O)OC` (stereo not given), the Potency was “inactive”. For `C=CC(C)=CCC=C(C)C`, the Potency was “inactive”. For `c1coc(Cn2cccc2)c1`, the Potency was “inactive”. For `CC(C)(O)c1ccc2c(c1)CCC1C(C)(C(=O)O)CCCC21C` (stereo not given), the Potency was “inactive”. With `CC(=O)O[C@H]1CC[C@@]2(C)[C@H](C1)C(=O)C[C@H]1[C@@H]3CC[C@@H]4[C@@H](CN5C[C@@H](C)CC[C@H]5[C@@]4(C)O)[C@@H]3C[C@@H]12` the Potency was “inactive”.
